# Several values for one entry are separate records, joined by “and”; a condition that tells them apart may be missing. Equal values may be shown once. Inconclusive results are not listed. For some assays here: Entries with a potency or affinity are not part of this list. Some compounds were tested as several samples or in several runs, with calls that do not always agree. Activity calls are given as the source filed them.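 Rule for the calls, unless noted: active = compounds whose cell count with miR-34 switched on is under 0.7 times the count with it off; inactive = the rest.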
# Tests used:
# [1] = liver-stage malaria parasite growth inhibition, primary screen, cell-based, HepG2, luciferase luminescence, HepG2 viability (AID 624349; in the data active = parasite load remaining mostly below about 12%, no sharp cut-off; inactive = mostly above about 10%;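 note: 100% = mean of DMSO negative control wells on the same plate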); conditions: P. berghei liver stage in HepG2, luciferase luminescence, concentration not given here; parasite load remaining: stronger effect = lower value; viability: measured here: HepG2 viability without parasites
# [2] = biological target: 6-phosphogluconate dehydrogenase, decarboxylating (Homo sapiens) (UniProt P52209); test: 6PGD enzyme inhibitors, primary screen, biochemical, human, recombinant enzyme, NADPH absorbance (AID 1159550;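 active = at least 20% inhibition of 6-phosphogluconate dehydrogenase activity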); conditions: recombinant 6PGD, NADPH absorbance 341 nm; at 10 µM; stronger effect = higher value
# Sequence of 6-phosphogluconate dehydrogenase, decarboxylating (Homo sapiens) (P52209 whole entry, looked up): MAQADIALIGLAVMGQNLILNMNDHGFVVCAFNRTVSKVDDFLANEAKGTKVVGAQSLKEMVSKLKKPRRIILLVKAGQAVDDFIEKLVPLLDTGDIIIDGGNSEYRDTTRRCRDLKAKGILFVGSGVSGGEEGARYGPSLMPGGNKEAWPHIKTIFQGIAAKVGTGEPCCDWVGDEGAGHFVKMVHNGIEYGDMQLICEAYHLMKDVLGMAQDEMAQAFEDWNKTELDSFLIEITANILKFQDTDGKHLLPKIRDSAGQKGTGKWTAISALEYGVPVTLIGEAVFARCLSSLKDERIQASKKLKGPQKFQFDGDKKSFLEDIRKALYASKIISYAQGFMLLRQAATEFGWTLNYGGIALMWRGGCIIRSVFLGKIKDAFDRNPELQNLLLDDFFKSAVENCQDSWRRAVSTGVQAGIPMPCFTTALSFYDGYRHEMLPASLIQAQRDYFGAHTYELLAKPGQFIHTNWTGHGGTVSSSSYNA
# [3] = growth inhibition of DIPG glioma cells, dose response, cell-based, SU-DIPG-XIII, MIPE4.0, CellTiter-Glo, qHTS (AID 1347061; cut-off not given, nearly all actives have AC50 up to about 37 µM;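 note: cells exposed to compound for 48 hours before readout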); conditions: SU-DIPG-XIII viability, CellTiter-Glo ATP luminescence
# [4] = growth inhibition of DIPG glioma cells, dose response, cell-based, JHH-DIPG-1, MIPE4.0, CellTiter-Glo, qHTS (AID 1347062; cut-off not given, nearly all actives have AC50 up to about 27 µM); conditions: JHH-DIPG-1 viability, CellTiter-Glo ATP luminescence
# [5] = growth inhibition of DIPG glioma cells, dose response, cell-based, SU-DIPG-IV, MIPE4.0, CellTiter-Glo, qHTS (AID 1347063; cut-off not given, nearly all actives have AC50 up to about 30 µM;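 note: compound exposure lasted 48 hours before the viability readout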); conditions: SU-DIPG-IV viability, CellTiter-Glo ATP luminescence
# [6] = JHH-DIPG-1 glioma cell viability, MIPE5.0 library, CellTiter-Glo luminescence, qHTS (AID 1347067; cut-off not given, nearly all actives have AC50 up to about 26 µM;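 note: cells exposed to compound for 48 hours before readout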); conditions: JHH-DIPG-1 glioma viability, CellTiter-Glo ATP luminescence
# [7] = sensitizers of A549 cells to miR-34 induction, primary screen, imaging, A549 dox-inducible miR-34, nuclei and caspase counts (AID 1347080); conditions: A549 miR-34 inducible, Hoechst nuclei count, 48 h
# [8] = biological target: Mitogen-activated protein kinase 7 (Homo sapiens) (UniProt Q13164); test: ERK5 transactivation activators in reporter cells, primary screen, cell-based, HTS (AID 1508626;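 active = luciferase signal above three times the same-plate solvent-only control wells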;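 note: luciferase driven by Gal4-ERK5 fusion binding five Gal4 sites before minimal TATA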); conditions: HeLa Gal4-ERK5 transactivation, 18 h, at 5 µM, stronger effect = higher value
# Sequence of Mitogen-activated protein kinase 7 (Homo sapiens) (Q13164 whole entry, looked up, the tested form may be a part): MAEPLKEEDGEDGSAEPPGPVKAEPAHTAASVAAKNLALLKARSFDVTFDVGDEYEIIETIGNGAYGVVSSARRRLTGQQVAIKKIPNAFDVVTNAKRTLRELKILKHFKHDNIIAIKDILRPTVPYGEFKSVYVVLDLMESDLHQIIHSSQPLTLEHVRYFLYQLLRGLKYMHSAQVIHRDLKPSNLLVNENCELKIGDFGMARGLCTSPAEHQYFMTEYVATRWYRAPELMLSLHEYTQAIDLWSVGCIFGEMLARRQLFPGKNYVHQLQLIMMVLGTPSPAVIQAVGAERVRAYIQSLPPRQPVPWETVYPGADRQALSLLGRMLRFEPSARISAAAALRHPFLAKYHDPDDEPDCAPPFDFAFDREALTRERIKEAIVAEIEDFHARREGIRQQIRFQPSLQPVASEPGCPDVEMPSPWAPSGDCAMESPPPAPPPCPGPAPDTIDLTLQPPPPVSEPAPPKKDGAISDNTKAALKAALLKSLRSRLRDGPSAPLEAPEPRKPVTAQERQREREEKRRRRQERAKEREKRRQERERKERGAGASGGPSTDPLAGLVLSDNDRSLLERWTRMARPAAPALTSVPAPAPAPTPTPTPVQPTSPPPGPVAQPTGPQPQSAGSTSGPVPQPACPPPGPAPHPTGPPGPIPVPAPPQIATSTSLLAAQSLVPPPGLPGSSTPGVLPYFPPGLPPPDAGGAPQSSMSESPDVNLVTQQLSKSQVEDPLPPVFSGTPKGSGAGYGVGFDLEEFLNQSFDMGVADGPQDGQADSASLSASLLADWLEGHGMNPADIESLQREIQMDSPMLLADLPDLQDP
# [9] = viability rescue of complex I mutant cybrids, primary screen, cell-based, galactose medium, ATP luminescence (AID 1645843;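 active = z-score of at least 1.8 in each of two replicates, scored against plate mean and spread of sample wells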;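 note: positive z means more ATP and so rescue of galactose-driven cybrid death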); conditions: complex I mutant cybrid cells, 72 h, stronger effect = higher value
# [10] = polyglutamine-triggered caspase-3 activation inhibitors, cell-based (AID 1583); conditions: polyglutamine-induced caspase-3 activation, cell assay; stronger effect = higher value;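 tested at 10 µM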
# [11] = suppressors of polyQ aggregation in yeast, 75Q-TubU reporter (AID 1593); conditions: Yeast 75Q polyglutamine aggregation reporter
# [12] = rescue of polyQ-huntingtin neuronal dysfunction in worms, whole organism, C. elegans mechanosensory neurons, N-terminal huntingtin (AID 1599); conditions: touch response, stronger effect = higher value
# [13] = inhibitors of mitochondrial cytochrome c release, biochemical, purified mitochondria (AID 1603); conditions: stronger effect = lower value;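 note: mouse liver mitochondria challenged with calcium chloride; signal normalized to the plate average as 100%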
# [14] = inhibitors of polyQ protein aggregation (AID 1604); conditions: polyglutamine-induced protein aggregation inhibition assay; stronger effect = higher value; tested at 2.5 µM
# [15] = enhancers of glutamate uptake in motor neurons, MN-1 cell line (AID 1612); conditions: MN-1 motor neuron cells, stronger effect = higher value;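 note: tested at 1 µM final; 0% = mean of DMSO vehicle wells on each plate; positive means more glutamate uptake than control and negative means less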
# [16] = suppressors of polyglutamine aggregation in yeast, 75Q-TubH (AID 1616); conditions: S. cerevisiae 75Q-TubH polyglutamine aggregation suppression; stronger effect = higher value
# [17] = survival rescue of mitochondrial mutant cells in low glucose, primary screen, MELAS cybrids, Rieske KO mouse fibroblasts, CellTiter-Glo (AID 1508586;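 active = mean z-score across replicates of 1.96 or higher in either the MELAS or the Rieske mutant cell line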;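 note: z relative to plate mean and SD of compound and empty wells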)
# [18] = biological target: NAD(+) hydrolase SARM1 (Homo sapiens) (UniProt Q6SZW1); test: SARM1 TIR NADase inhibitors, cell lysate, NAD-Glo luminescence (AID 1508614;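 active = compound whose remaining NAD level is above about 45 nM, limit read from the data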;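 note: higher remaining NAD means stronger inhibition of SARM1 NADase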); conditions: SAM-TIR HEK293T lysate NADase, at 1 µM, stronger effect = higher value
# Sequence of NAD(+) hydrolase SARM1 (Homo sapiens) (Q6SZW1 whole entry, looked up): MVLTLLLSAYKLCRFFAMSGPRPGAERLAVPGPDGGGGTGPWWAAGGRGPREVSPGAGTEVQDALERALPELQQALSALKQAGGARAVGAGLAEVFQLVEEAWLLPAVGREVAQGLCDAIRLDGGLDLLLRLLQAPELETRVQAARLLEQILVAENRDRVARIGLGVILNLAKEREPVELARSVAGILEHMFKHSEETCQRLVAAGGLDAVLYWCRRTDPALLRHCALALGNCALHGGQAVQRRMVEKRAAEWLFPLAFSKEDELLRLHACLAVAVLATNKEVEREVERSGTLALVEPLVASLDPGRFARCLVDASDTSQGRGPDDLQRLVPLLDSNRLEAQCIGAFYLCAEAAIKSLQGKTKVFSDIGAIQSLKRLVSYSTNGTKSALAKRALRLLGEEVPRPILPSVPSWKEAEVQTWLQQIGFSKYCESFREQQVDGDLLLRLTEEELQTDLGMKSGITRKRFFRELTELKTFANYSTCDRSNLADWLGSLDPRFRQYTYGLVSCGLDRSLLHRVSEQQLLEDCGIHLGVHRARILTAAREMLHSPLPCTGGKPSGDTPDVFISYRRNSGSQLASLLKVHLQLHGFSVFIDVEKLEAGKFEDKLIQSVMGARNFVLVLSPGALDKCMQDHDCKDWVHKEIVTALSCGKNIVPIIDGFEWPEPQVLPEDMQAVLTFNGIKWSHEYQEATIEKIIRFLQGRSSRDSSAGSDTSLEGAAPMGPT
# [19] = stronger effect = lower value, cell number ratio, induced over uninduced
# [20] = measured here: relative caspase fold change +Dox/-Dox
# [21] = measured here: total cells with miR-34 induction, stronger effect = lower value
# [22] = measured here: total cells without miR-34 induction
smiles,measurement,setting,value
C=C(C)[C@@H]1CC[C@]2(C(=O)O)CC[C@]3(C)[C@H](CC[C@@H]4[C@@]5(C)CC[C@H](O)C(C)(C)[C@@H]5CC[C@]43C)[C@@H]12,parasite load remaining,[1],-8.09% (active) and 64% (inactive)
same,viability,[1],99.2% and 78.2%
same,inhibition,[2],0.445% (inactive)
same,outcome,[3],inactive
same,outcome,[4],inactive
same,outcome,[5],inactive
same,outcome,[6],inactive
same,fold change,[7]; [19],0.792 (inactive) and 1.12 (inactive)
same,fold change,[7]; [20],1.41 and 0.964
same,cell count,[7]; [21],5780 and 2010
same,cell count,[7]; [22],7300 and 1790
same,luciferase signal,[8],64 AU (inactive)
C=C1C(=O)O[C@H]2[C@H]1CC/C(C)=C/CC[C@@]1(C)O[C@@H]21,inhibition,[2],4.61% (inactive)
same,fold change,[7]; [19],0.99 (inactive)
same,fold change,[7]; [20],0.618
same,cell count,[7]; [21],8550
same,cell count,[7]; [22],8630
same,z-score,[9],1.27 (inactive)
O=C(O)C1=CCNCC1,inhibition,[10],3.63%
same,score,[11],1.62
same,rescue above control,[12],-1.41
same,cytochrome c release ratio,[13],1.01
same,inhibition of aggregation,[14],45.5%
same,glutamate uptake change,[15],8.29%
same,aggregation suppression score,[16],1.29
same,inhibition,[2],13% (inactive)
same,fold change,[7]; [19],1 (inactive) and 0.973 (inactive)
same,fold change,[7]; [20],1.35 and 1.1
same,cell count,[7]; [21],9950 and 8720
same,cell count,[7]; [22],9930 and 8960
same,z-score,[9],0.645 (inactive) and -0.22 (inactive)
C[C@H]1C[C@H]2[C@@H]3CCC4=CC(=O)C=C[C@]4(C)[C@@]3(F)[C@@H](O)C[C@]2(C)[C@@]1(O)C(=O)CO,parasite load remaining,[1],183% (inactive) and 101% (inactive)
same,viability,[1],104% and 71.8%
same,inhibition,[2],-0.85% (inactive)
same,outcome,[3],inactive
same,outcome,[4],inactive
same,outcome,[5],inactive
same,fold change,[7]; [19],0.813 (inactive)
same,fold change,[7]; [20],1.45
same,cell count,[7]; [21],6320
same,cell count,[7]; [22],7770
same,z-score,"[17]; MELAS cybrid survival, CellTiter-Glo 48 h, stronger effect = higher value",-0.582 (inactive)
same,z-score,"[17]; Rieske KO mouse fibroblast survival, CellTiter-Glo 72 h",-0.299
same,remaining NAD,[18],10 nM (inactive)
same,luciferase signal,[8],80 AU (inactive)
COc1cccc(OC)c1OCCNCC1COc2ccccc2O1 (stereo unspecified),inhibition,[2],18.8% (inactive)
same,fold change,[7]; [19],0.967 (inactive) and 0.92 (inactive)
same,fold change,[7]; [20],1.13 and 0.877
same,cell count,[7]; [21],8030 and 7680
same,cell count,[7]; [22],8310 and 8340
same,z-score,[9],-0.59 (inactive) and -0.815 (inactive)
CC(C)(O)CC[C@@H](O)[C@](C)(O)[C@H]1CC[C@@]2(O)C3=CC(=O)[C@@H]4C[C@@H](O)[C@@H](O)C[C@]4(C)[C@H]3CC[C@]12C,inhibition,[2],8% (inactive)
same,outcome,[4],inactive
same,outcome,[5],inactive
same,outcome,[6],inactive
same,luciferase signal,[8],60 AU (inactive)

# Reference: PubChem BioAssay
